Data from PubChem BioAssay (NCATS).
Unmarked numbers belong to inactive results. Calls of active or inactive are those of the source. How the calls were made is not given here.

Assay: qHTS assay for small molecule activators of the human pregnane X receptor (PXR) signaling pathway (AID 720659); further: 0% is about no effect
Conditions: DPX-2 HepG2 CYP3A4-luciferase, 24 h; series mostly up to 92.3 µM; activation: at the top concentration

| SMILES | activation [%] | outcome |
| --- | --- | --- |
| Cc1ncc([N+](=O)[O-])n1CCO | -2.25 | – |
| CN(C)c1ccc(C(=C2C=CC(=[N+](C)C)C=C2)c2ccc(N(C)C)cc2)cc1 | – | inactive |
| N=C(N)c1ccc(OCCCCCOc2ccc(C(=N)N)cc2)cc1 | – | inactive |
| Cc1nnc(NS(=O)(=O)c2ccc(N)cc2)s1 | -13.8 | – |
| CC(=O)CC(c1ccccc1)c1c(O)c2ccccc2oc1=O (centres undefined) | 6.45 | – |
| Cc1noc(NS(=O)(=O)c2ccc(N)cc2)c1C | – | inactive |
| NNC(=O)c1ccncc1 | -2.67 | – |
| O=C(O)c1cc(=O)[nH]c(=O)[nH]1 | -1.7 | – |
| Cc1cc(NS(=O)(=O)c2ccc(N)cc2)no1 | -1.57 | – |
| Nc1nc(N)c2nc(CNc3ccc(C(=O)NC(CCC(=O)O)C(=O)O)cc3)cnc2n1 (centres undefined) | 27.2 | – |
| N[C@@H](Cc1ccc(O)c(O)c1)C(=O)O | 7.86 | – |
| Cc1ccnc2c1NC(=O)c1cccnc1N2C1CC1 | 1.17 | – |
| COc1ccc2cc3[n+](cc2c1OC)CCc1cc2c(cc1-3)OCO2 | -2.43 | – |
| NC(N)=NC(N)=NCCc1ccccc1 | – | inactive |
